# Reference: PubChem BioAssay (NCATS)
# Records with an inconclusive call do not appear. Entries that show only a call come without a potency. Calls of active or inactive are those of the source. Unless noted, calls follow the shape of the dose curve; as a rule, active = well fitted curve in the direction sought with a large enough effect; inconclusive = small, poorly fitted or top-dose-only effect, or another doubt; inactive = no such curve, though single readings can be large; an effect the other way counts as inactive or inconclusive.
# Columns and labels:
# [1] = target: Voltage-gated inwardly rectifying potassium channel KCNH2 (Homo sapiens) (UniProt Q12809); experiment: qHTS Assay for Small Molecule Inhibitors of the Human hERG Channel Activity (AID 588834);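 also: lower thallium flux fluorescence means stronger hERG block; nearly all actives have a fitted effect of over 50% in size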; also: potency is read from the fitted curve at half-maximal effect
# Voltage-gated inwardly rectifying potassium channel KCNH2 (Homo sapiens), sequence (Q12809 whole entry, looked up): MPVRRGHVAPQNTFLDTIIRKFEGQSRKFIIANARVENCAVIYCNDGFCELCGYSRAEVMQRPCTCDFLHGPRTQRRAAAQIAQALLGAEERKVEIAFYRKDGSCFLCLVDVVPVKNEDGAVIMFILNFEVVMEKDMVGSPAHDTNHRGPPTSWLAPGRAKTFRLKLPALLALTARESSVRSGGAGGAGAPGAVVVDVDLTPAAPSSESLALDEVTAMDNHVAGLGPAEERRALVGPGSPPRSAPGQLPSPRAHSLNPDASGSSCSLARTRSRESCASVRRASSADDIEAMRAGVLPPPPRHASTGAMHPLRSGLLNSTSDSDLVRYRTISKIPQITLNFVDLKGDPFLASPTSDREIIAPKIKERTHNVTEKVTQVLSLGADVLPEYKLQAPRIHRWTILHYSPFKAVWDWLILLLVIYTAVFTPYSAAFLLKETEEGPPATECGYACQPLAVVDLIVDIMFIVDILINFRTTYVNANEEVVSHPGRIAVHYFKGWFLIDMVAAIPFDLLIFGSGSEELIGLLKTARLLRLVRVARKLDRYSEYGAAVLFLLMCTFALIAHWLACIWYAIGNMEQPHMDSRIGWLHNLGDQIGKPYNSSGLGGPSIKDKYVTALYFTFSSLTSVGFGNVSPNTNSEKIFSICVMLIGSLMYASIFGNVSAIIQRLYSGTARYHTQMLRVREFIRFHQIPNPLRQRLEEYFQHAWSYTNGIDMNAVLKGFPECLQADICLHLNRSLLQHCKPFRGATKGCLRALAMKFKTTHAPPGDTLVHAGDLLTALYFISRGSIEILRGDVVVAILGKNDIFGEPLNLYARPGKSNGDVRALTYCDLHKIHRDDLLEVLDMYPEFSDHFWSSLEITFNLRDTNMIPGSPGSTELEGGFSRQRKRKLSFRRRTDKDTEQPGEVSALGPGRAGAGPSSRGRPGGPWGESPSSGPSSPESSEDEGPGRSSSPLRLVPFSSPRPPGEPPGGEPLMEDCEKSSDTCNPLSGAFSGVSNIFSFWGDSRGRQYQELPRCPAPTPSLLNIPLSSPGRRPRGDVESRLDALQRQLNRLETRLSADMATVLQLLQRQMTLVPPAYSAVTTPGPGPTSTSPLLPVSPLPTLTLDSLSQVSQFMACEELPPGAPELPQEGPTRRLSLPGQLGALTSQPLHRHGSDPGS
# Method in brief: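 Thallium-flux (FluxOR) read-out on FDSS: fluorescence read 10 s before and 2 min after stimulation buffer. hERG-BacMam-transduced U2OS cells, compound exposure about 10 min. AC50 by standard Hill equation.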
# [2] = target: Glutaminase kidney isoform, mitochondrial (Homo sapiens) (UniProt O94925); experiment: qHTS for Inhibitors of Glutaminase (GLS): LOPAC Validation (AID 624146);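 also: glutamate product detected by oxidase and peroxidase coupled Amplex red fluorescence gain; nearly all actives have a fitted effect of over 60% in size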
# Glutaminase kidney isoform, mitochondrial (Homo sapiens), sequence (O94925 whole entry, looked up, canonical isoform): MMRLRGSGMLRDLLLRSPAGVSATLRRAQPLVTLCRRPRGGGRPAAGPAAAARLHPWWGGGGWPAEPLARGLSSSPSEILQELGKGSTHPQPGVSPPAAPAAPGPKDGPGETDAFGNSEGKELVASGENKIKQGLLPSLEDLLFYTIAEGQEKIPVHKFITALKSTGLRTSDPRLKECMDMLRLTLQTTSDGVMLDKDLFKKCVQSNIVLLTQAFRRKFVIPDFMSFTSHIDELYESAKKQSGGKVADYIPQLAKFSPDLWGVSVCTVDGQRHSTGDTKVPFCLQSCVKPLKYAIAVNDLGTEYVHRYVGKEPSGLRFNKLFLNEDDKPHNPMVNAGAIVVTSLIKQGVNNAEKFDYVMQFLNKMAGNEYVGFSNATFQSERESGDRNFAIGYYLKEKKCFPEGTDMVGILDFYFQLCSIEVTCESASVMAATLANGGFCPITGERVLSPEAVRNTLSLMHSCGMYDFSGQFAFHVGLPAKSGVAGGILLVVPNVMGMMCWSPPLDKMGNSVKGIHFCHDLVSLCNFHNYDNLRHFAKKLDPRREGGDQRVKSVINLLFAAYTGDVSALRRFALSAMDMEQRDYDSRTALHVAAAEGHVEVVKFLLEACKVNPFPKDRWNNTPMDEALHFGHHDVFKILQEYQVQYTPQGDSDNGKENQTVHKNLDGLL
# Method in brief: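 Enzyme dispensed in phosphate buffer (45 mM, pH 8.2, 0.02% Tween-20), compounds pinned in, then 1 mM L-glutamine solution and the glutamate oxidase–HRP–Amplex Red mix added; fluorescence read immediately and again after 30 min at room temperature.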
# [3] = qHTS of Trypanosoma Brucei Inhibitors: LOPAC Validation (AID 624147)
# Method in brief: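 Activity of T. brucei pyruvate kinase was followed by Kinase-Glo Plus luminescence after the enzyme reacted 45 min at room temperature with 130 uM ADP (final) and substrate. Test compounds were added before ADP at multiple concentrations.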
# [4] = qHTS of Nrf2 Activators: LOPAC Validation (AID 624149)
# Method in brief: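 AREc32_Fluc cells, 1000/well, OPTI-MEM + 5% FBS, o/n 37 deg C 5% CO2; compound pin-transfer, 24 hr 37 deg C; Steady-Glo 30 min RT, luminescence read.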
# [5] = HTS Assay for Allosteric Antagonists of the Human D2 Dopamine Receptor: Hit Validation in HTRF (AID 624455)
# Method in brief: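 HTRF read-out; cells stably expressing D1 receptor; hits scored for inhibition of D1-mediated response. Primary screen: calcium flux, force-coupled inducible Hek293 Trex D2 line, antagonism vs EC80 dopamine.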
# [6] = target: Luciferin 4-monooxygenase (Photinus pyralis) (UniProt P08659); experiment: Biochemical firefly luciferase enzyme assay for NPC (AID 624030);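 also: purified P. pyralis luciferase at 10 nM with luciferin and ATP substrate; nearly all actives have a fitted effect of over 70% in size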
# Luciferin 4-monooxygenase (Photinus pyralis), sequence (P08659 whole entry, looked up): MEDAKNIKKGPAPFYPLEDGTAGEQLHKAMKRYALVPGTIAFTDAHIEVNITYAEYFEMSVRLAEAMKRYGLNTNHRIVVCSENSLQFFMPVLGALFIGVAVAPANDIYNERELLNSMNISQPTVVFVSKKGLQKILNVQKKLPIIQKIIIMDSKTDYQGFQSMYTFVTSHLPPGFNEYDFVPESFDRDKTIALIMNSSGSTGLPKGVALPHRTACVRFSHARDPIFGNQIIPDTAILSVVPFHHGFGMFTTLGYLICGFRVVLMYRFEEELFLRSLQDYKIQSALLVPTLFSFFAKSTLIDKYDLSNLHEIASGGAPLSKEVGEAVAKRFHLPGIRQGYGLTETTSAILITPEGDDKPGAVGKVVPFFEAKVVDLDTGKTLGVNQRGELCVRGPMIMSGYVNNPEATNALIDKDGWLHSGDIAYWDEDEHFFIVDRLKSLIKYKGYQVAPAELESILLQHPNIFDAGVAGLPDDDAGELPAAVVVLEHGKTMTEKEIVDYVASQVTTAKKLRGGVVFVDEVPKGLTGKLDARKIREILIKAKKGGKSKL
# Method in brief: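 Counter-screen for direct inhibition of the luciferase enzyme by approved-drug library compounds, run at 10 nM enzyme in 50 mM Tris acetate (final). Luminescence was read within 5 min of enzyme-buffer addition and normalized to PTC124 versus DMSO (0%).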
# [7] = S16 Schwann cell PMP22 intronic element firefly luciferase assay (AID 624032); also: nearly all actives have a fitted effect of over 30% in size; also: potency is read from the fitted curve at half-maximal effect
# Method in brief: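 Rat S16 Schwann cells stably carrying a PMP22 intronic element-driven Fluc reporter were seeded overnight, then exposed to compounds for 24 h at 37 °C. Luminescence was normalized to PTC124 (positive control) and DMSO (0% activity).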
# [8] = S16 Schwann cell viability assay (CellTiter-Glo assay) (AID 624031); also: nearly all actives have a fitted effect of over 70% in size; also: potency is read from the fitted curve at half-maximal effect
# Method in brief: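 Counter-screen for cytotoxicity: parental S16 rat Schwann cells lacking the PMP22 reporters, treated 24 h with compound, viability from cellular ATP by CellTiter-Glo luminescence, normalized to DMSO (0%) and no-cell wells.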
# [9] = S16 Schwann cell PMP22 intronic element beta-lactamase assay (AID 624044; calls by dose curve; also: nearly all actives have a fitted effect of over 15% in size)
# Method in brief: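 Beta-lactamase reporter under a PMP22 intronic regulatory element in stable S16 rat Schwann cells; 24 h compound exposure. 460 nm blue signal normalized between DMSO (0%) and potassium clavulanate, with 535 nm FRET tracking viability; curves classed by r2 and response.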
# [10] = qHTS Assay for Identification of Small Molecule Agonists for NFkB Signaling Pathway. (AID 624478);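 also: compounds tested together with TNF alpha at its EC50 of 10 pM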
# Method in brief: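 Read-out: 460/530 nm emission at 405 nm excitation after 2 h LiveBLAzer loading; ME-180 NFkB-bla reporter cells exposed 5 h at 37 C to compounds with 10 pM TNF alpha final.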
# [11] = Cell Proliferation Assay against the TMD8 Cell Line (AID 651645); details: TMD8 DLBCL cell line proliferation/viability; at 46.1 µM (top of the series);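 also: cells exposed to compound for 48 h before reading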
# Method in brief: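 Luminescent ATP read-out (CellTiter-Glo, 15 min RT) after 48 h compound exposure of log-growing TMD8 cells at 37C; percent activity scaled between DMSO as 100% and 9.2 uM bortezomib final as 0%.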
# [12] = Cell Proliferation Assay against the HBL1 Cell Line (AID 651646); details: HBL1 DLBCL cells; at 46.1 µM (top of the series);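 also: cells exposed to compound for 48 h before reading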
# Method in brief: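 After a 48 h incubation of 500 HBL1 cells/well in phenol red-free RPMI plus 5% FBS, relative luciferase units from CellTiter-Glo gave percent activity against DMSO and 9.2 uM bortezomib (final) controls.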
# [13] = Cell Proliferation Assay against the TMD8 Cell Line (Caspase readout at 8 hrs) (AID 651713); also: potency is read from the fitted curve at half-maximal effect
# Method in brief: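 Apoptosis readout: caspase 3/7 luminescence (Caspase-Glo), 15 min RT. Cells: TMD8, 500/well, RPMI + 5% FBS, no phenol red. Exposure 8 h, 37C. % activity vs DMSO = 0, bortezomib 9.2 uM final = 100.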
# [14] = qHTS assay for small molecule activators of the p53 signaling pathway (AID 651743; active = well fitted activation curve with a large enough effect in the signal ratio, not every such curve was filed as active; the % refers to the signal ratio); details: HCT-116 p53RE-bla, beta-lactamase FRET ratio, 16 h; stronger effect = higher value
# Method in brief: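 Here HCT-116 cells with an integrated p53-responsive beta-lactamase gene were incubated with compounds (16 hours, 37 C) after a 5-hour plating period; beta-lactamase activity was detected as fluorescence intensity via B/G FRET substrate.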
# [15] = qHTS assay for small molecule activators of the nuclear factor-kappa B (NF-kB) signaling pathway (AID 651749; active = well fitted activation curve with a large enough effect in the signal ratio; the % refers to the signal ratio); details: NF-kB-bla ME-180 cells, beta-lactamase FRET ratio, 16 h; stronger effect = higher value
# Method in brief: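 Beta-lactamase reporter expression, controlled by NF-kB response elements in ME-180 cells, was quantified fluorometrically via FRET disruption; cells at 2,000/well had been incubated with 23 nL test compound for 16 hr.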
smiles,measurement,setting,value
CCN1CCCC1CNC(=O)c1cc(S(N)(=O)=O)ccc1OC (stereo not given),Potency,[1],10 µM (active)
same,outcome,[2],inactive
same,outcome,[3],inactive
same,outcome,[4],inactive
same,Potency,[5],inactive
CCCc1nc(C)c2c(=O)[nH]c(-c3cc(S(=O)(=O)N4CCN(CC)CC4)ccc3OCC)nn12,Potency,[1],inactive
same,Potency,[6],inactive
same,Potency,[7],inactive
NC(=O)c1cccc(N)c1,Potency,[1],inactive
same,outcome,[2],inactive
same,outcome,[3],inactive
same,outcome,[4],inactive
same,Potency,[5],inactive
COCCCOc1cc(C[C@@H](C[C@H](N)[C@@H](O)C[C@H](C(=O)NCC(C)(C)C(N)=O)C(C)C)C(C)C)ccc1OC,Potency,[6],inactive
O[C@@H](CNC[C@H](O)[C@H]1CCc2cc(F)ccc2O1)[C@@H]1CCc2cc(F)ccc2O1,Potency,[6],inactive
O=C(O)CCn1c2c(c3ccccc31)C[C@H](NS(=O)(=O)c1ccc(F)cc1)CC2,Potency,[1],inactive
same,Potency,[6],inactive
same,Potency,[8],inactive
same,Potency,[7],inactive
CN(C)CCc1c[nH]c2ccc(CS(=O)(=O)N3CCCC3)cc12,Potency,[6],inactive
same,Potency,[8],inactive
same,Potency,[7],inactive
C1CCC(C(CC2CCCCN2)C2CCCCC2)CC1 (stereo not given),Potency,[6],inactive
same,Potency,[8],18.1 µM (active)
same,Potency,[7],32.2 µM (active)
COc1ccc(C(=O)CC(=O)c2ccc(C(C)(C)C)cc2)cc1,Potency,[6],inactive
same,Potency,[8],inactive
same,Potency,[7],inactive
same,Potency,[9],inactive
NC1(c2ccc(-c3nc4ccn5c(=O)[nH]nc5c4cc3-c3ccccc3)cc2)CCC1,Potency,[6],inactive
same,outcome,[10],inactive
same,viability (% of control),[11],-0.504%
same,"viability, percent of control",[12],1.05%
same,Potency,[13],26.4 µM (active)
CC[C@H](C)C(=O)O[C@H]1C[C@@H](C)C=C2C=C[C@H](C)[C@H](CC[C@@H]3C[C@@H](O)CC(=O)O3)[C@H]21,Potency,[6],inactive
same,Potency,[8],inactive
same,Potency,[7],inactive
same,Potency,[9],inactive
same,activation,[14],-3.22% (inactive)
same,activation,[15],-1.44% (inactive)
